The values that follow come from PubChem BioAssay (NCATS).

The structures appear in SMILES notation. Records with an inconclusive call do not appear. Unmarked numbers belong to inactive results. Activity calls are given as the source filed them. The call rests on the fitted dose curve; in most records, active means well fitted activation curve with a large enough effect; inconclusive means small, poorly fitted or top-dose-only effect; inactive means no such curve, though single readings can be large or run the other way.
Potency means the concentration at half of the fitted maximal effect.

For the assay, the target named is Cellular tumor antigen p53 (Homo sapiens) (UniProt P04637). Briefly: Primary qHTS for small molecule compounds that upregulate eGFP-tagged delta133p53alpha (in N-terminal) cells. (AID 2060322). Further: nearly all actives have a fitted effect of over 75% in size.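 On activation: cells pre-induced with doxycycline then dosed without doxycycline; series mostly up to about 56 µM; 0% = DMSO vehicle and 100% = reference activator.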 The following applies: NCI-H358 eGFP-delta133p53alpha fluorescence, 24 h; activation: active compounds read high. In a few lines: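 NCI-H358 cells pre-induced 24 h with 10 ng/ml doxycycline for eGFP-delta133p53alpha, plated dox-free and exposed 24 h at 37C to titrated compounds. Fixed, Hoechst-stained; gated GFP peak intensity by laser scanning cytometry, normalized to DMSO (0%) and 57.5 uM 5-azacytidine (100%).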
Sequence of Cellular tumor antigen p53 (Homo sapiens) (P04637 whole entry, looked up): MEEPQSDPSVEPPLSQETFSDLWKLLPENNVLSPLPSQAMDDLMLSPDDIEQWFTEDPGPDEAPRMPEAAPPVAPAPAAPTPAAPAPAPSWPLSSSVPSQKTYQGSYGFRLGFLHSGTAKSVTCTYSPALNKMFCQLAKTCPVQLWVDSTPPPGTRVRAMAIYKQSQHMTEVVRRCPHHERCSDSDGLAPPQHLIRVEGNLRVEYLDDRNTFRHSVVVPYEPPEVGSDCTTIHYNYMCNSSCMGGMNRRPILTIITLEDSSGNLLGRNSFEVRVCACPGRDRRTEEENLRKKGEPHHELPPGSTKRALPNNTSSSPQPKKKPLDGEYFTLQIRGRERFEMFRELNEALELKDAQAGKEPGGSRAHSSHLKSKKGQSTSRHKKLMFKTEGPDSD
On the technique in general: In qHTS, concentration-response curves come from the screen itself.
For the molecule `COCCCCC(=NOCCN)c1ccc(C(F)(F)F)cc1`, the activation is 8.31%.

As to `Cc1c[nH]c2ccccc12`, the activation is 17.6%.

For the molecule `CC(=O)N[C@@H](CC(C)C)C(=O)O`, the activation is 0%.

For the molecule `O=C1Nc2cc(Cl)ccc2Oc2ccccc21`, the activation is -1.69%.

With `NCCNCCNCCN`, the activation was -9.6%.

For the molecule `O=C1C(=O)c2ccccc2C(O)=C1C1CCC(c2ccc(Cl)cc2)CC1` (stereo not given), the activation was -33.3%.

Consider `CN(C)[C@@H]1C(=O)C(C(N)=O)=C(O)[C@@]2(O)C(=O)C3=C(O)c4c(O)cccc4C[C@H]3C[C@@H]12`, for which the Potency was 17.4 µM (active).

As for `Nc1ccc(S(=O)(=O)Nc2cnc3ccccc3n2)cc1`, the activation is -24.3%.

On to `CCCN(CCc1cccs1)[C@H]1CCc2c(O)cccc2C1`, for which the activation is 5.08%.

As for `N[C@H](C(=O)O)[C@@H](O)c1ccc(O)c(O)c1`, the activation is 5.02%.

For `CC(=O)N(c1onc(C)c1C)S(=O)(=O)c1ccc(N)cc1`, the activation is -0.565%.

As to `O=C1Nc2ccc(I)cc2C1=Cc1cc(Br)c(O)c(Br)c1`, the Potency was 24.3 µM (active).

Turning to `C[C@@H]1CCC[C@H](C)N1`, the activation was 8.37%.

Regarding `NC[C@H]1O[C@H](O[C@H]2[C@H](O)[C@@H](O[C@H]3O[C@H](CO)[C@@H](O)[C@H](N)[C@H]3O)[C@H](N)C[C@@H]2N)[C@H](N)[C@@H](O)[C@@H]1O`, the activation was -10.7%.

In the case of `CCN(CC)CCNC(=O)COc1ccc(Cl)cc1`, the activation is 19.2%.

For `Cc1[nH]cnc1-c1ccc(Cl)cc1`, the activation is 15.3%.

In the case of `CN(C)CCN(Cc1ccccc1)c1ccccn1`, the activation was 24.3%.

In the case of `O=C(O)/C=C\C(=O)O`, the activation was -25.4%.

Regarding `Nc1ccn([C@@H]2O[C@H](CO)[C@H](O)C2(F)F)c(=O)n1`, the activation is 10.5%.

With `CCCCCN(CCCOC)C(=O)C(CCC(=O)O)NC(=O)c1ccc(Cl)c(Cl)c1` (stereo not given), the activation was -18.6%.

With `O=C(O)CCCc1ccccc1`, the activation is 20.9%.

`NC[C@H]1O[C@H](O[C@H]2[C@H](O[C@@H]3O[C@H](CO)[C@@H](O)[C@H]3O)C(O)[C@H](N)C[C@@H]2N)[C@H](N)[C@@H](O)[C@@H]1O` (stereo not given in full): the activation was 0%.

As for `CCOc1ccccc1C(N)=O`, the activation was -11.9%.

Take `CCN(CCCCOC(=O)c1ccc(OC)c(OC)c1)C(C)Cc1ccc(OC)cc1` (stereo not given): the activation was -6.69%.

Regarding `NC(=O)NC(=O)Cc1ccccc1`, the activation was -10%.

Regarding `O=C(C=Cc1ccc(O)cc1)c1ccc(O)cc1O`, the activation was -12.8%.

For the molecule `CCCN1CCCC[C@H]1C(=O)Nc1c(C)cccc1C`, the activation is 9.6%.

For the molecule `NC(CO)(CO)CO`, the activation was -22%.

For the molecule `CNC[C@@H](O)[C@@H](O)[C@H](O)[C@H](O)CO`, the activation was 4.39%.

Turning to `NC(=O)CC[C@@H](N)C(=O)O`, the activation is 1.69%.

Take `O=C1c2c(O)cccc2Cc2cccc(O)c21`: the activation is -24.3%.

In the case of `CNC1[C@H](O)C(O[C@@H]2C(O)C(O[C@H]3O[C@H]([C@@H](C)NC)CC[C@H]3N)[C@@H](N)C[C@H]2N)OC[C@]1(C)O` (stereo not given in full), the activation is -1.3%.

On to `N[C@H]1C(O)O[C@H](CO)[C@@H](O)[C@@H]1O` (stereo not given in full), for which the activation was -0.837%.

With `CCCCN=C(N)NC(=N)N`, the activation was 9.6%.

Take `C[C@H]1O[C@@H](n2cc(F)c(=O)[nH]c2=O)[C@H](O)[C@H]1O`: the activation is 0.294%.

Consider `O=C(C=Cc1ccc(CN(CCO)CCc2c[nH]c3ccccc23)cc1)NO`, for which the activation is 23.4%.

As to `Oc1cn2c(n1)Nc1ccc(Cl)c(Cl)c1C2`, the activation was -8.37%.

In the case of `CCCCCOC(=O)Nc1nc(=O)n([C@@H]2O[C@H](C)[C@@H](O)C2O)cc1F` (stereo not given in full), the activation was -14.6%.

As for `O=C(Nc1ncc(SCCN2CCCC2)s1)[C@]1(c2ccc(S(=O)(=O)C3CC3)cc2)C[C@@H]1C1CCCCC1`, the activation was 26.3%.

Take `Cc1cccc(C=NNc2cc(N3CCOCC3)nc(OCCc3ccccn3)n2)c1`: the activation was -13.3%.
